Tb PFK inh: blocks T. brucei phosphofructokinase. O15648. T. brucei PFK, ADP-Glo luminescence. Potency, µM (doses to about 57.5 µM), actives largely listed as inhibitors. 0.17% of 330,000 active. AID 485367; further: nearly all actives have a fitted effect of over 60% in size
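ADP-Glo luminescence quantified ADP after 45 min at room temperature, with 1.25 nM T. brucei PFK, 0.1 mM ATP and 0.5 mM fructose-6-phosphate in pH 8.0 TEA buffer. qHTS titrations up to 57 µM; curves classified by quality.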
VDR inh: blocks the human vitamin D receptor | P11473 | VDR-SRC2-3 peptide fluorescence polarization, 2 h | Potency, µM, usual class: inhibitors | 0.93% of 400,000 active
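VDR–SRC2-3 interaction, FP format. Cmpds 23 nl via pintool, brief spin, 2 h ambient incubation.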
PLK1 PBD inh: blocks phosphopeptide binding to human PLK1 polo-box domain; Plk1 PBD binding of FITC phosphopeptide, fluorescence polarization; Potency, µM, most hits filed as inhibitors; 2.8% of 360,000 active; further: series mostly up to about 57 µM; nearly all actives have a fitted effect of over 65% in size
Pin1 inh: inhibitors of human Pin1 | Potency, µM (series often up to 115 µM), usual class: inhibitors | Pin1 FP peptide displacement, HiFluor488, 10 min | 0.009% of 390,000 active | Q13526; active means well fitted inhibition curve with a large enough effect in the polarisation, with a control signal flat, not every such curve was filed as active; inconclusive means small, poorly fitted or top-dose-only effect, or effect the other way, or a change in a side signal; inactive means no such curve, though single readings can be large or run the other way; the % refers to the polarisation
ASM inhibitor: inhibitors of human secretory acid sphingomyelinase; Potency, µM (top dose mostly 57.5 µM), hits mostly inhibitors; 0.006% of 340,000 active; placental ASM, HMU-PC fluorogenic substrate, 60 min; P17405
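qHTS format. ASM enzyme prepared from human placenta hydrolyses the fluorogenic substrate HMU-PC0 (9 uM final) over 60 min at 37 °C after a 10 min compound preincubation.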
TDP1 inh: blocks human tyrosyl-DNA phosphodiesterase 1. Q9NUW8. recombinant TDP1, AlphaScreen DNA substrate cleavage. Potency, µM (series often up to 130 µM), usual class: inhibitors. 0.28% of 350,000 active. AID 485290; further: nearly all actives have a fitted effect of over 40% in size
Target sequence (Q9NUW8 whole entry, looked up): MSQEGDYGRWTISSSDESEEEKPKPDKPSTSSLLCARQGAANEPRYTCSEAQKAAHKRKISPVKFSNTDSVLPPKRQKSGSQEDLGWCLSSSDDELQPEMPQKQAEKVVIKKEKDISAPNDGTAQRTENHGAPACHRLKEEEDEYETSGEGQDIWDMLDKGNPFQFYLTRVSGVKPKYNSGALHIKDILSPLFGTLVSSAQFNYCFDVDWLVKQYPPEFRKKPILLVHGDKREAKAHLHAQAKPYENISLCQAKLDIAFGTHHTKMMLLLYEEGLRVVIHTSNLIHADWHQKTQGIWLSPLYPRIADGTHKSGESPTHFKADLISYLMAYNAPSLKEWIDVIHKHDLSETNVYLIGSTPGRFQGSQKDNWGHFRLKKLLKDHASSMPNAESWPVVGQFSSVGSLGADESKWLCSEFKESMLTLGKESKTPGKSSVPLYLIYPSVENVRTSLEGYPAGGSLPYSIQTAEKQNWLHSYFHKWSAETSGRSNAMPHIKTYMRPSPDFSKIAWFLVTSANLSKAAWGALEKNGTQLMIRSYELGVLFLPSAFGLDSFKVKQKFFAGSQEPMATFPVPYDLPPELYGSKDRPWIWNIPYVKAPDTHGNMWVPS
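Recombinant human Tdp1 (E. coli-expressed, 1 nM final) preincubated with compounds 15 min at room temperature, then 5'-biotin/3'-phosphotyrosine-FITC DNA substrate (15 nM final) added for 5 min. AlphaScreen beads (10 ug/ml final) added 10 min; cleavage lowers signal.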
Hits are given with their value; ! = not active in a repeat; [ ] = dose if it differs, or a comment. This is a sample that favours compounds with a hit; in the whole collection about 3.1% have one here. Unless noted, the call rests on the fitted dose curve; in most records, active means well fitted curve in the direction sought with a large enough effect; inconclusive means small, poorly fitted or top-dose-only effect, or another doubt; inactive means no such curve, though single readings can be large; an effect the other way counts as inactive or inconclusive.

For CC(C)(C)NC(=O)NC(=O)Cn1cc(C(F)(F)F)ccc1=O the results were Tb PFK inh inactive, VDR inh inactive, PLK1 PBD inh inactive, Pin1 inh inactive, ASM inhibitor inactive and TDP1 inh inactive.
For CC1(OC(=O)c2ccc(Cl)nc2)C(=O)C=c2cc(-c3ccsc3)ncc2=C1OC(=O)C1CCCC1 (stereo not drawn) the results were TDP1 inh inactive[12.3 µM].
`N#Cc1c(NC(=O)C2CC(c3ccccc3O)=NO2)sc2c1CCC2` (stereo not drawn) gave Tb PFK inh inactive, VDR inh inactive, PLK1 PBD inh 19µM, Pin1 inh inactive, ASM inhibitor inconclusive and TDP1 inh inactive.
Screening COC(=O)[C@@H](N)CS returned Tb PFK inh inactive, VDR inh 20µM!, PLK1 PBD inh 24µM, Pin1 inh inactive, ASM inhibitor inactive and TDP1 inh inactive.
COC(=O)C1=C(C)NC(=O)NC1c1ccc(-c2ccccc2Cl)o1 (stereo not drawn) was read as Tb PFK inh inactive, VDR inh inactive, PLK1 PBD inh 18.9µM, Pin1 inh inconclusive, ASM inhibitor inactive and TDP1 inh inactive.
O=C(O)Cc1sc(-c2ccc(Cl)cc2)nc1-c1ccccc1 was read as Tb PFK inh inactive, VDR inh inconclusive, PLK1 PBD inh 24µM, Pin1 inh inactive, ASM inhibitor inactive and TDP1 inh inactive.
CCN(CC)CC(=O)Nc1ccc(C)cc1C(=O)c1ccccc1 was read as Tb PFK inh inactive, VDR inh inactive, PLK1 PBD inh inactive, Pin1 inh inactive, ASM inhibitor inactive and TDP1 inh inactive.
Screening COc1cccc(CNC(=O)CSc2c3c(nc4ccc(Cl)cc24)CCCC3)c1OC returned VDR inh inactive, Pin1 inh inactive and TDP1 inh inactive.
Cc1nnsc1Sc1ccccc1 was read as Tb PFK inh inactive, VDR inh inactive, PLK1 PBD inh 12µM, Pin1 inh inactive, ASM inhibitor inactive and TDP1 inh inactive.
Screening O=C(CSc1ccc(Br)cc1)NC1CCS(=O)(=O)C1 (stereo not drawn) returned Tb PFK inh inactive, VDR inh inconclusive, PLK1 PBD inh 16.8µM, Pin1 inh inactive, ASM inhibitor inactive and TDP1 inh inactive.
For CCCC1([C@H](O)C/C=C/[C@H]2[C@H](O)CC(=O)[C@@H]2CCCCCCC(=O)OC)CCC1 the results were VDR inh inactive and TDP1 inh inactive.
`Cc1cc(C(=O)NNC(=O)/C=C/c2ccco2)c(C)o1` gave Tb PFK inh inactive, VDR inh inconclusive, PLK1 PBD inh 24µM, Pin1 inh inconclusive and TDP1 inh inactive.
`Cc1ccc(CNC(=O)c2cc(-c3ccc(C)cc3)nc3n[nH]c(-c4cccc([N+](=O)[O-])c4)c23)cc1` gave VDR inh inactive, Pin1 inh inactive and TDP1 inh inactive.
For CC(C)OC(=O)CSc1nnc(-c2ccc(C(C)(C)C)cc2)n1N the results were Tb PFK inh inactive, VDR inh inconclusive, PLK1 PBD inh 21µM, Pin1 inh inactive, ASM inhibitor inactive and TDP1 inh inactive.
Screening OCCN1CCN(C(c2cccs2)c2ccc3cccnc3c2O)CC1 (stereo not drawn) returned Tb PFK inh inactive and TDP1 inh 7.1µM.
For Cc1ccc(C)c(/C=N/Nc2nc3ccccc3c(=O)n2O)c1 the results were Tb PFK inh inactive, VDR inh inactive, PLK1 PBD inh 24µM, Pin1 inh inactive, ASM inhibitor inactive and TDP1 inh inactive.
Screening COC(=O)[C@H](C)NC(=O)NCCC1=CCCCC1 returned Tb PFK inh inactive, VDR inh inactive, PLK1 PBD inh 29.9µM, Pin1 inh inactive, ASM inhibitor inactive and TDP1 inh inactive.
Screening CC[C@H]1OC(=O)[C@H](C)[C@@H](O[C@H]2C[C@@](C)(OC)[C@@H](O)[C@H](C)O2)[C@H](C)[C@@H](O[C@@H]2O[C@H](C)C[C@H](N(C)C)[C@H]2O)[C@](C)(O)C[C@@H](C)C(=O)[C@H](C)[C@@H](O)[C@]1(C)O returned Tb PFK inh inactive, VDR inh inactive, PLK1 PBD inh 21µM and ASM inhibitor inconclusive.
For COc1ccc(NC(=O)Cn2nnc(C(=O)NCc3cccs3)c2N)c(OC)c1 the results were Tb PFK inh inactive, VDR inh inactive, PLK1 PBD inh 23.8µM, Pin1 inh inactive, ASM inhibitor inactive and TDP1 inh inactive.
`COC(=O)C1=C(C(=O)OC)[C@@H]2Nc3ccccc3[C@@]23C[C@@H](C(=O)OC)N(S(=O)(=O)c2c(C)noc2C)C3=N1` gave TDP1 inh inactive[12.3 µM].
`CC(=O)NC1C(=O)N(CCN2CCOCC2)c2ccc(C)cc21` (stereo not drawn) gave Tb PFK inh inactive, VDR inh inconclusive, PLK1 PBD inh inactive, Pin1 inh 50µM and ASM inhibitor inactive.
`Nc1ccccc1Oc1ccccc1` gave VDR inh inconclusive and TDP1 inh inactive.
For Cc1ccc(Cl)cc1NS(=O)(=O)c1cc2c(cc1Cl)CCC(=O)N2 the results were Pin1 inh inactive and TDP1 inh inactive.
Screening CN(Cc1ccco1)c1nc(-c2ccoc2)nc2ccccc12 returned VDR inh 44.7µM.
COc1ccc(-c2cc(-c3ccccc3O)[nH]n2)cc1OC was read as Tb PFK inh inactive, VDR inh inactive, PLK1 PBD inh inactive, Pin1 inh inconclusive, ASM inhibitor inactive and TDP1 inh inactive.
`Cc1oc(-c2ccc(F)cc2)nc1CN(Cc1ccccn1)CC1CCCO1` (stereo not drawn) gave Tb PFK inh inactive, VDR inh inconclusive, PLK1 PBD inh 30µM, Pin1 inh inactive, ASM inhibitor inactive and TDP1 inh inactive.
Screening O=C(O)C(Cc1ccccc1)N1C(=O)/C(=C/c2cccs2)SC1=S (stereo not drawn) returned Tb PFK inh inactive, VDR inh 79µM, PLK1 PBD inh inconclusive, Pin1 inh inactive, ASM inhibitor inactive and TDP1 inh inactive.
For O=C(NC(Sc1ccc(Cl)cc1)C(=O)O)c1ccccc1 (stereo not drawn) the results were PLK1 PBD inh 13.4µM.
Cc1[nH]n(-c2ccccc2)c(=O)c1/C=N/c1nn[nH]n1 was read as Tb PFK inh inconclusive, VDR inh inactive, PLK1 PBD inh 24µM, Pin1 inh inactive, ASM inhibitor inactive and TDP1 inh inactive.
`O=C(Nc1ccc(S(=O)(=O)Nc2ncccn2)cc1)c1ccc(F)c(S(=O)(=O)N2CCOCC2)c1` gave Tb PFK inh inactive, VDR inh inactive, PLK1 PBD inh 30µM, Pin1 inh inactive, ASM inhibitor inactive and TDP1 inh inactive.
Screening O=C(N/N=C/c1c(Cl)cccc1Cl)c1ccc(F)cc1 returned Tb PFK inh inactive, VDR inh inactive, PLK1 PBD inh inactive, Pin1 inh inactive, ASM inhibitor inactive and TDP1 inh inactive.

High-throughput results from PubChem.
